# Source: PubChem BioAssay (NCATS)
# Values joined by “and” are separate entries in the source; they are usually repeats but may differ in a detail not shown here. Identical values can stand only once. Inconclusive results are not listed. Where a call stands in place of a potency, no number is given. The source holds several records for some structures; these can differ, active in one and inactive in another. Active and inactive are the calls of the source. Unless noted, calls follow the shape of the dose curve; as a rule, active = well fitted curve in the direction sought with a large enough effect; inconclusive = small, poorly fitted or top-dose-only effect, or another doubt; inactive = no such curve, though single readings can be large; an effect the other way counts as inactive or inconclusive.
# Legend:
# [1] = target: Guanine nucleotide-binding protein G(i) subunit alpha-1 (Homo sapiens) (UniProt P63096); test: qHTS Assay for Inhibitors of RGS12 GoLoco Motif Activity (Green Fluorophore) (AID 879);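 also: negative values mean loss of peptide binding seen as reduced polarization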
# Method in brief: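 A drop in FITC polarization marked displacement of the FITC-tagged RGS12 GoLoco peptide (10 nM) from Gαi1 (50 nM). Compounds were incubated 10 min at room temperature in Tris pH 7.5 buffer containing 150 mM NaCl, 0.1 mM GDP and 0.05% NP40; unlabeled peptide titration served as control.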
# [2] = target: Cytochrome P450 2C9 (Homo sapiens) (UniProt P11712); test: qHTS Assay for Inhibitors and Substrates of Cytochrome P450 2C9 (AID 883); also: nearly all actives have a fitted effect of over 60% in size
# Method in brief: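 Human CYP2C9 (10nM) with Luciferin-H at 100uM (its KM) in 25mM KPO4; compound preincubated 10 min at 37C, then NADPH regeneration for 60 min at 37C. Luciferin read by luminescence after detection reagent; normalized to 57uM sulphaphenazole as full inhibition.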
# [3] = target: Cytochrome P450 3A4 (Homo sapiens) (UniProt P08684); test: qHTS Assay for Inhibitors and Substrates of Cytochrome P450 3A4 (AID 884); also: nearly all actives have a fitted effect of over 50% in size; also: potency is read from the fitted curve at half-maximal effect
# Method in brief: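 Luminescent readout of luciferin produced by CYP3A4 (20 nM) dealkylation of Luciferin-PPXE, 25 uM (its KM). NADPH-driven reaction ran 60 min at RT after 10 min compound preincubation; data scaled to 57 uM ketoconazole as 100% inhibition.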
# [4] = target: Cytochrome P450 3A4 (Homo sapiens) (UniProt P08684); test: qHTS Assay for Activators of Cytochrome P450 3A4 (AID 885); also: nearly all actives have a fitted effect of over 65% in size
# Method in brief: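 Using 20nM recombinant human CYP3A4 in potassium phosphate (200mM), substrate Luciferin-PPXE at 25uM, luminescent luciferin detection followed a 60-min RT NADPH reaction; data scaled to 57 uM ketoconazole.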
# [5] = target: Cytochrome P450 2D6 (Homo sapiens) (UniProt P10635); test: qHTS Assay for Inhibitors and Substrates of Cytochrome P450 2D6 (AID 891); also: nearly all actives have a fitted effect of over 60% in size; also: potency is read from the fitted curve at half-maximal effect
# Method in brief: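 Luminescent read-out of luciferin formed by 5 nM human CYP2D6 demethylating 30 uM Luciferin-ME EGE (Km level) over 60 min at room temperature after NADPH regeneration addition. Data normalized to full inhibition by 1.43 uM quinidine.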
# [6] = target: Cytochrome P450 2C19 (Homo sapiens) (UniProt P33261); test: qHTS Assay for Inhibitors and Substrates of Cytochrome P450 2C19 (AID 899); also: nearly all actives have a fitted effect of over 60% in size
# Method in brief: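 5 nM human CYP2C19 with 10uM Luciferin-H EGE (at KM) in 50mM KPO4, compound preincubated 10 min at 37C, then NADPH regeneration for 60 min at 37C. Luciferin read by luminescence after detection reagent; normalized to 57uM ketoconazole as full inhibition.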
# [7] = Confirmation and Secondary Assay for Modulators of Hemoglobin Beta Chain Splicing at IVS2 654 locus (AID 910);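 also: HeLa cells stably carrying EGFP split by mutant beta-globin IVS2-654 intron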;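 also: potency is read from the fitted curve at half-maximal effect; potency of activators that raise GFP signal by restoring correct splicing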
# Method in brief: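 HeLa cells stably expressing EGFP interrupted by β-globin IVS2-654 intron, seeded overnight in Opti-MEM/2% FCS, then treated 2 days at 37 °C. Restored splicing read as total peak GFP intensity per well by laser scanning cytometry (488 nm excitation, 500–520 nm emission); 500 nM antisense PNA as control.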
# [8] = qHTS Assay for Identification of Small Molecule Antagonists for Thrombopoietin (TPO) Signaling Pathway (AID 918); conditions: TPO-dependent cell signaling reporter, antagonist mode; also: potency is read from the fitted curve at half-maximal effect; nearly all actives have a fitted effect of over 60% in size
# Method in brief: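 Inhibition read as reduced luciferase luminescence after 24 h at 37 C in IL-3-deprived Ba/F3 cells carrying human TPO receptor and GPIIb-promoter reporter, stimulated with 26 pM TPO (final, its EC50) alongside compound.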
# [9] = Cellular Toxicity (caspase-3) Hek293 (AID 664);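 also: cells exposed to compound for 16 h at 37 °C before readout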
# Method in brief: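 Concentration-response qHTS: caspase 3/7 activation measured by luminescent aminoluciferin substrate cleavage after 16 h compound exposure of Hek 293 cells. AC50 from Hill equation, with DMSO as basal and 100 uM tamoxifen as 100%.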
# [10] = Cellular Toxicity (caspase-3) N2a (AID 665);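 also: compound exposure lasted 16 h at 37 °C before readout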
# Method in brief: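 Caspase-3/7 activation measured as luminescence from Caspase-Glo reagent (1 h, room temperature) after 16 h compound exposure of mouse N2a cells. AC50 values from Hill-equation concentration-response, scaled between DMSO and 10 uM staurosporine.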
# [11] = Cellular Toxicity (caspase-3) Renal Proximal Tubule (AID 667);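 also: cells exposed to compound for 16 hours at 37 °C before detection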
# Method in brief: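 Primary rat proximal tubule cells, 1000/well, 5 h plating at 37 °C, then compound 16 h at 37 °C. Caspase-Glo 3/7 reagent, 1 h RT, luminescence. Normalized to DMSO (basal) and 10 uM staurosporine (100%); Hill-fit AC50.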
# [12] = Cell Viability - LYMP2-001 (AID 921); also: series mostly up to about 92 µM; nearly all actives have a fitted effect of over 70% in size
# Method in brief: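 Human lymphoblastoid cells (Coriell), 2500 per well, were preincubated 5 hr at 37 C, then exposed to compounds in complete medium for 24 hr at 37 C. Cellular ATP was read by CellTiter-Glo luminescence; AC50 from Hill fits of concentration-response data.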
# [13] = MultiTox-Fluor Cytotoxicity Assay - LYMP1-001 - Dead Cells (AID 946)
# Method in brief: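 In this qHTS, 15 uM tetraoctylammonium bromide defined 100% and DMSO defined basal activity. Lymphoblastoid cells (LYMP1-001, 2500 per well) received compound for 16 hr at 37 C before a fluorogenic dead-cell substrate readout at 485/520 nm.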
# [14] = Cell Viability - LYMP1-002 - Assay at 16 hr (AID 948)
# Method in brief: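 Human lymphoblastoid cells (LYMP1-002), 2500/well, were preincubated 5 hr at 37 C, then exposed to compounds for 16 hr at 37 C in complete medium. Cellular ATP was read by CellTiter-Glo luminescence after 30 min at room temperature; AC50 from Hill fits.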
# [15] = MultiTox-Fluor Cytotoxicity Assay - LYMP1-002 - Live Cells (AID 955)
# Method in brief: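 After 16 h compound exposure at 37 C, live LYMP1-002 lymphoblastoid cells (2500/well) were quantified by cleavage of cell-permeant GF-AFC substrate, read at 405/510 nm after 60 min. Concentration-response fitted with Hill equation for AC50.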
# [16] = MultiTox-Fluor Cytotoxicity Assay - LYMP1-001 - Live Cells (AID 947)
# [17] = qHTS Assay for Identification of Small Molecule Agonists for Thrombopoietin (TPO) Signaling Pathway (AID 917)
# Method in brief: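 First, Ba/F3 cells with human TPO receptor were held overnight without IL-3. Next, compounds and TPO (26 pM final) were added. After 24 hrs at 37 C, luciferase detection reagent was added and luminescence measured following 10 min at room temperature.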
# [18] = target: Muscarinic acetylcholine receptor M1 (Rattus norvegicus) (UniProt P08482); test: qHTS Assay for Antagonists of Acetylcholine Muscarinic M1 Receptor: Kinetic Measurement of Intracellular Calcium Response (AID 943); also: nearly all actives have a fitted effect of over 75% in size; also: potency is read from the fitted curve at half-maximal effect
# Method in brief: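 Antagonism measured as reduction of carbachol-evoked (EC80, 100 nM final) calcium flux in rat M1-CHO cells after 10 min compound exposure. Fluo-4 signal read kinetically; ratio of maximal to basal fluorescence.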
# [19] = target: Muscarinic acetylcholine receptor M1 (Rattus norvegicus) (UniProt P08482); test: qHTS Assay for Antagonists of Acetylcholine Muscarinic M1 Receptor: Measurement of IP-One Response (AID 944); also: nearly all actives have a fitted effect of over 75% in size; also: potency is read from the fitted curve at half-maximal effect
# Method in brief: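 IP1 accumulation measured via TR-FRET between d2-IP1 and Eu-cryptate anti-IP1 antibody after carbachol (200 nM, EC80) stimulation for 30 min; rat M1-transfected CHO cells received compound 10 min before agonist.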
# [20] = qHTS Assay for Identification of Small Molecule Agonists for Hypoxia Response Element Signaling Pathway (AID 914; active = well fitted activation curve with a large enough effect in the signal ratio, with a control signal flat, not every such curve was filed as active; the % refers to the signal ratio); conditions: ME-180 (cervical carcinoma) HRE-bla reporter, beta-lactamase ratio, CoCl2, 17 h; stronger effect = higher value
# Method in brief: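 Compounds in a titration series were added to ME-180 reporter cells alongside an EC50 level of CoCl2. After 17 hours, beta-lactamase activity was read as the 460nm/530nm emission ratio of CCF4, giving AC50 values.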
# Sequence of Muscarinic acetylcholine receptor M1 (Rattus norvegicus) (P08482 whole entry, looked up): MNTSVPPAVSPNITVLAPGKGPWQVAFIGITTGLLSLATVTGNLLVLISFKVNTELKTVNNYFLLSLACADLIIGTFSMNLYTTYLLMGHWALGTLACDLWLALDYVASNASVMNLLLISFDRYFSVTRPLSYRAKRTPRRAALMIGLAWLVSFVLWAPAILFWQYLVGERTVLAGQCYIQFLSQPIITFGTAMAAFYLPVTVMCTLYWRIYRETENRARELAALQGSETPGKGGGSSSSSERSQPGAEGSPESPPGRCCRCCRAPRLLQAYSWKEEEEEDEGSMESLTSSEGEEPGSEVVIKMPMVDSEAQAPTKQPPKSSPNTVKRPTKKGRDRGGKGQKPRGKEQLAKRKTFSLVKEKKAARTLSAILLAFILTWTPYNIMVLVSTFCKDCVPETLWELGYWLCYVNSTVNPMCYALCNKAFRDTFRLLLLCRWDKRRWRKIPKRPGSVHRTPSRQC
# Sequence of Cytochrome P450 2C9 (Homo sapiens) (P11712 whole entry, looked up): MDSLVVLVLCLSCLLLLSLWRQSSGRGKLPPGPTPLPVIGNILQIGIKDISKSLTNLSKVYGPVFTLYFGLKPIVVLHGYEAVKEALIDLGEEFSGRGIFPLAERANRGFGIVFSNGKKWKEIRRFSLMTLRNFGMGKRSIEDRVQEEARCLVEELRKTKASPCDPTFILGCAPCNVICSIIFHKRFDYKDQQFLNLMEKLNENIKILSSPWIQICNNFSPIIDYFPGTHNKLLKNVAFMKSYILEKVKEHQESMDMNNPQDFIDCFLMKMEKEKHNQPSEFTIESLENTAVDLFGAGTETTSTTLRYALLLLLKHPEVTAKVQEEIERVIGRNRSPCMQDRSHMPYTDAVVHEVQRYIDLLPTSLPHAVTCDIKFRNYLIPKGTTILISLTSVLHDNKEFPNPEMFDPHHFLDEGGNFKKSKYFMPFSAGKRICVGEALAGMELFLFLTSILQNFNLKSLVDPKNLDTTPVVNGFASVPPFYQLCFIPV
# Sequence of Cytochrome P450 2D6 (Homo sapiens) (P10635 whole entry, looked up): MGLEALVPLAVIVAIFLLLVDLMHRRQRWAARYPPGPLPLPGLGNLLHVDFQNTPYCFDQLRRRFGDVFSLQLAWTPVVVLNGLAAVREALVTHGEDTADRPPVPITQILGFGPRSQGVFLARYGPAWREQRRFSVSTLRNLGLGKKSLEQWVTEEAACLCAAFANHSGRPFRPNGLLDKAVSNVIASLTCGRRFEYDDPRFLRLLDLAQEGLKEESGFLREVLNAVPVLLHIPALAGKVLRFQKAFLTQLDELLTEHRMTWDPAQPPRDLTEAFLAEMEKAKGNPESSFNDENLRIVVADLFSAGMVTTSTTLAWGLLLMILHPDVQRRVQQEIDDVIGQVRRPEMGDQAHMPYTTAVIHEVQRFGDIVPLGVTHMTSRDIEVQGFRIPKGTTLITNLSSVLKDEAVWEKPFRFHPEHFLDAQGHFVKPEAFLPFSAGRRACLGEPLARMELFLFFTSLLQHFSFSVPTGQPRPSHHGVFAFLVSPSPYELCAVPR
# Sequence of Cytochrome P450 3A4 (Homo sapiens) (P08684 whole entry, looked up): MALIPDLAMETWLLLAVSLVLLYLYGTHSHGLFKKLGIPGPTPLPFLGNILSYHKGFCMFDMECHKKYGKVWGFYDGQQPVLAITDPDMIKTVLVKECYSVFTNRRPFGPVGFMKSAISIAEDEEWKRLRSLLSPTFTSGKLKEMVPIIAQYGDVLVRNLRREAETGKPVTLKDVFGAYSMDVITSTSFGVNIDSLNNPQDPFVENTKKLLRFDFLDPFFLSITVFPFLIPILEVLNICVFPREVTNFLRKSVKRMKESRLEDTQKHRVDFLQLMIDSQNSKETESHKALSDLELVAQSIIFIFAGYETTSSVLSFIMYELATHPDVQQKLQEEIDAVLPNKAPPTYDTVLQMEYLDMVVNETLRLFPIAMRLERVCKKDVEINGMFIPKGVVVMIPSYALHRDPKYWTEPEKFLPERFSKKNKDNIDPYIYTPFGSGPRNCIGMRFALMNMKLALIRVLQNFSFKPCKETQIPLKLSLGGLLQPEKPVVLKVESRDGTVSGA
# Sequence of Guanine nucleotide-binding protein G(i) subunit alpha-1 (Homo sapiens) (P63096 whole entry, looked up): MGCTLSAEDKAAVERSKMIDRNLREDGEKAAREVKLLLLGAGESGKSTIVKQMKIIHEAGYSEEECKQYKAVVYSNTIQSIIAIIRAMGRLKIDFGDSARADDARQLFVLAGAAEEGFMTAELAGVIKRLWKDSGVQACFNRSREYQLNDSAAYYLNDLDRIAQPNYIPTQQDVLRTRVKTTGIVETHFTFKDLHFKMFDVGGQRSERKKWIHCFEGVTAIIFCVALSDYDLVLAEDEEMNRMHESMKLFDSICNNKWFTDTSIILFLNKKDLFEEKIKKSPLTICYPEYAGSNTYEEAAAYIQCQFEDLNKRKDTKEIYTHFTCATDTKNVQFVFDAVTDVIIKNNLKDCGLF
# Sequence of Cytochrome P450 2C19 (Homo sapiens) (P33261 whole entry, looked up): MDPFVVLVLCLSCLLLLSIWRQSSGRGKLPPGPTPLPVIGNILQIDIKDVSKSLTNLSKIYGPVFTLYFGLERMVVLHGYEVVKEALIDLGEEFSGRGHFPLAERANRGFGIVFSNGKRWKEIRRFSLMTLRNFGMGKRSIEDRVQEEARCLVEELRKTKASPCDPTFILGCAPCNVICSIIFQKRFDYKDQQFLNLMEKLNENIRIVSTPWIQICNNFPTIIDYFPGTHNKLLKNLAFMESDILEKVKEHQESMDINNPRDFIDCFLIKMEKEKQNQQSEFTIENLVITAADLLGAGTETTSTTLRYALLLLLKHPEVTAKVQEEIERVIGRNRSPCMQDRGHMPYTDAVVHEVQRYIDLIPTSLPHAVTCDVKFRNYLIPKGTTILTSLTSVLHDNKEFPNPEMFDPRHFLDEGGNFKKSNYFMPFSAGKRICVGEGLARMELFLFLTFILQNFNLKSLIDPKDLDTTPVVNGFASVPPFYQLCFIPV
structure (smiles),measurement,setting,value
CC[C@@]1(O)C(=O)OCc2c1cc1n(c2=O)Cc2cc3ccccc3nc2-1,outcome,[1],inactive
same,Potency,[2],inactive
same,Potency,[3],6.31 µM (active) and inactive
same,outcome,[4],inactive
same,Potency,[5],inactive
same,Potency,[6],inactive
same,Potency,[7],inactive and 1 µM (active)
same,Potency,[8],126 nM (active)
CCOP(=O)(NC(C)C)Oc1ccc(SC)c(C)c1 (stereo not given),outcome,[9],inactive
same,outcome,[10],inactive
same,outcome,[11],inactive
same,outcome,[4],inactive
same,Potency,[12],inactive
same,outcome,[13],inactive
same,Potency,[14],inactive
same,Potency,[15],inactive
COc1ccc(C(c2ccc(OC)cc2)C(Cl)(Cl)Cl)cc1,outcome,[9],inactive
same,outcome,[10],inactive
same,outcome,[11],inactive
same,Potency,[3],inactive
same,Potency,[7],inactive
same,Potency,[12],inactive
same,outcome,[13],inactive
same,Potency,[16],inactive
same,Potency,[14],inactive
same,Potency,[15],inactive
CCCN(CCC)[C@@H]1CCc2ccc(O)cc2C1,outcome,[1],inactive
same,Potency,[2],inactive
same,Potency,[5],794 nM (active)
same,outcome,[17],inactive
same,Potency,[18],5.01 µM (active) and 282 nM (active)
same,Potency,[19],5.01 µM (active) and 3.98 µM (active)
OCCCBr,outcome,[9],inactive
same,outcome,[10],inactive
same,outcome,[11],inactive
same,Potency,[3],inactive
same,Potency,[12],inactive
same,outcome,[13],inactive
same,Potency,[14],inactive
same,Potency,[15],inactive
CC(=O)NCCc1c[nH]c2ccccc12,outcome,[1],inactive
same,Potency,[2],inactive
same,Potency,[5],inactive
same,Potency,[6],inactive
same,outcome,[17],inactive
same,Potency,[18],inactive
same,Potency,[19],inactive
O=[N+]([O-])c1cc([N+](=O)[O-])c2ccccc2c1,outcome,[9],inactive
same,outcome,[10],inactive
same,outcome,[11],inactive
same,Potency,[3],inactive
same,Potency,[12],inactive
same,outcome,[13],inactive
same,Potency,[16],inactive
same,Potency,[14],inactive
same,Potency,[15],inactive
COC(C)(C)CCCC(C)C/C=C/C(C)=C/C(=O)OC(C)C (stereo not given),outcome,[9],inactive
same,outcome,[10],inactive
same,outcome,[11],inactive
same,outcome,[4],inactive
same,Potency,[7],inactive
same,Potency,[12],inactive
same,outcome,[13],inactive
same,Potency,[16],inactive
same,Potency,[14],inactive
same,Potency,[15],inactive
CN(C)[C@@H]1C(=O)C(C(N)=O)=C(O)[C@@]2(O)C(=O)C3=C(O)c4c(O)cccc4[C@@](C)(O)[C@H]3[C@H](O)[C@@H]12,outcome,[9],inactive
same,outcome,[10],inactive
same,outcome,[11],inactive
same,Potency,[3],inactive
same,outcome,[13],inactive
same,Potency,[16],inactive
same,Potency,[14],inactive
same,Potency,[15],inactive
Nc1ccc(Sc2ccc(N)cc2)cc1,outcome,[9],inactive
same,outcome,[10],inactive
same,outcome,[11],inactive
same,Potency,[12],inactive
same,outcome,[13],inactive
same,Potency,[16],inactive
same,Potency,[14],inactive
same,Potency,[15],inactive
O=S(=O)(c1ccc(Cl)cc1)c1ccc(Cl)cc1,outcome,[9],inactive
same,outcome,[10],inactive
same,outcome,[11],inactive
same,outcome,[4],inactive
same,Potency,[12],inactive
same,outcome,[13],inactive
same,Potency,[16],inactive
same,Potency,[14],inactive
same,Potency,[15],inactive
O=C(O)Cc1cnc[nH]1,outcome,[1],inactive
same,outcome,[4],inactive
same,activation,[20],7.21% (inactive)
same,outcome,[17],inactive
same,Potency,[19],inactive
NC(=NCCC[C@H](N)C(=O)O)N[N+](=O)[O-],outcome,[1],inactive
same,outcome,[17],inactive
same,Potency,[18],inactive
same,Potency,[19],inactive
